Measured values reported in PubChem BioAssay AID1159580 (chemical genetic matrix, 2015).
About 2,000 (36%) of roughly 5,500 compounds were called active. About 18% were inconclusive and are not listed. Cut-off read from the data, not from the text of the source: active = normalized growth mostly below about 0.91 (no sharp cut-off); inconclusive = no clear call, values can overlap the other calls; inactive = mostly above about 0.92. The list shows a part of the results.

Test: chemical genetic growth profiling, strain panel (AID 1159580);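 note: tested at 20 µM; growth read once vehicle control cultures reached saturation at 30 °C; 1 = growth at the plate median or of vehicle wells; lower values mean less growth of the strain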
Conditions: growth OD

Measured: normalized growth

CN[C@@H](C)[C@@H](O)c1ccccc1
inactive: S. cerevisiae deletion strains, locus YKL068W, stronger effect = lower value 0.978 | S. cerevisiae deletion strains, locus YKL085W, strain MDH1 (second series), stronger effect = lower value 0.992 | S. cerevisiae deletion strains, locus YKL085W, strain MDH1, stronger effect = lower value 0.992 | S. cerevisiae deletion strains, locus YKL160W, strain elf1, stronger effect = lower value 0.968 | S. cerevisiae deletion strains, locus YKL190W, strain CNB1, stronger effect = lower value 0.998 | S. cerevisiae deletion strains, locus YKR001C, strain vps1, stronger effect = lower value 0.978 | S. cerevisiae deletion strains, locus YKR026C, strain gcn3, stronger effect = lower value 0.994 | S. cerevisiae deletion strains, locus YKR091W, strain srl3, stronger effect = lower value 1 | S. cerevisiae deletion strains, locus YLL001W, strain dnm1, stronger effect = lower value 1.01 | S. cerevisiae deletion strains, locus YLL026W, stronger effect = lower value 1.01 | S. cerevisiae deletion strains, locus YLL041C, strain sdh2, stronger effect = lower value 1 | S. cerevisiae deletion strains, locus YLR027C, strain aat2, stronger effect = lower value 1 | S. cerevisiae deletion strains, locus YLR039C, strain RIC1, stronger effect = lower value 0.966 | S. cerevisiae deletion strains, locus YLR058C, strain SHM2, stronger effect = lower value 0.988 | S. cerevisiae deletion strains, locus YLR102C, strain apc9, stronger effect = lower value 0.99 | S. cerevisiae deletion strains, locus YLR113W, strain HOG1, stronger effect = lower value 0.984 | S. cerevisiae deletion strains, locus YLR221C, strain rsa3, stronger effect = lower value 0.994 | S. cerevisiae deletion strains, locus YLR258W, strain gsy2, stronger effect = lower value 0.981 | S. cerevisiae deletion strains, locus YLR262C, strain YPT6 (second series), stronger effect = lower value 1.01 | S. cerevisiae deletion strains, locus YLR262C, strain YPT6, stronger effect = lower value 0.914 | S. cerevisiae deletion strains, locus YLR268W, strain sec22, stronger effect = lower value 0.983 | S. cerevisiae deletion strains, locus YLR320W, strain mms22, stronger effect = lower value 0.985 | S. cerevisiae deletion strains, locus YLR330W, strain CHS5, stronger effect = lower value 0.987 | S. cerevisiae deletion strains, locus YLR342W, strain FKS1 (second series), stronger effect = lower value 0.99 | S. cerevisiae deletion strains, locus YLR342W, strain FKS1, stronger effect = lower value 1.01 | S. cerevisiae deletion strains, locus YLR357W, strain rsc2, stronger effect = lower value 0.972 | S. cerevisiae deletion strains, locus YLR370C, strain arc18, stronger effect = lower value 0.982 | S. cerevisiae deletion strains, locus YLR371W, strain rom2, stronger effect = lower value 0.981 | S. cerevisiae deletion strains, locus YLR384C, strain iki3, stronger effect = lower value 0.993 | S. cerevisiae deletion strains, locus YLR418C, strain cdc73, stronger effect = lower value 1.02 | S. cerevisiae deletion strains, locus YML016C, strain PPZ1, stronger effect = lower value 0.987 | S. cerevisiae deletion strains, locus YML032C, strain rad52, stronger effect = lower value 0.979 | S. cerevisiae deletion strains, locus YML120C, strain ndi1, stronger effect = lower value 1.01 | S. cerevisiae deletion strains, locus YML124C, strain tub3, stronger effect = lower value 0.99 | S. cerevisiae deletion strains, locus YMR058W, strain fet3, stronger effect = lower value 1.01 | S. cerevisiae deletion strains, locus YMR078C, strain ctf18, stronger effect = lower value 0.985 | S. cerevisiae deletion strains, locus YMR125W, strain sto1, stronger effect = lower value 0.985 | S. cerevisiae deletion strains, locus YMR129W, stronger effect = lower value 0.976 | S. cerevisiae deletion strains, locus YMR205C, strain PFK2, stronger effect = lower value 0.984 | S. cerevisiae deletion strains, locus YMR223W, strain ubp8, stronger effect = lower value 0.985 | S. cerevisiae deletion strains, locus YMR231W, strain pep5, stronger effect = lower value 0.998 | S. cerevisiae deletion strains, locus YMR263W, strain SAP30, stronger effect = lower value 1.01 | S. cerevisiae deletion strains, locus YMR307W, strain GAS1, stronger effect = lower value 0.881 | S. cerevisiae deletion strains, locus YNL067W, strain RPL9B, stronger effect = lower value 1.04 | S. cerevisiae deletion strains, locus YNL071W, strain lat1, stronger effect = lower value 1.01 | S. cerevisiae deletion strains, locus YNL183C, strain NPR1, stronger effect = lower value 0.978 | S. cerevisiae deletion strains, locus YNL209W, strain ssb2, stronger effect = lower value 0.978 | S. cerevisiae deletion strains, locus YNL233W, strain BNI4, stronger effect = lower value 1.05 | S. cerevisiae deletion strains, locus YNL248C, strain rpa49, stronger effect = lower value 0.986 | S. cerevisiae deletion strains, locus YNL250W, strain rad50, stronger effect = lower value 0.99 | S. cerevisiae deletion strains, locus YNL271C, strain bni1, stronger effect = lower value 0.976 | S. cerevisiae deletion strains, locus YNL298W, strain CLA4, stronger effect = lower value 0.97 | S. cerevisiae deletion strains, locus YNL307C, strain MCK1, stronger effect = lower value 0.992 | S. cerevisiae deletion strains, locus YNL322C, strain KRE1 (second series), stronger effect = lower value 0.977 | S. cerevisiae deletion strains, locus YNR049C, strain mso1, stronger effect = lower value 0.998 | S. cerevisiae deletion strains, locus YNR052C, strain pop2, stronger effect = lower value 0.997 | S. cerevisiae deletion strains, locus YOL006C, strain TOP1, stronger effect = lower value 1.07 | S. cerevisiae deletion strains, locus YOL012C, strain htz1 1.99 | S. cerevisiae deletion strains, locus YOL147C, strain pex11, stronger effect = lower value 0.993 | S. cerevisiae deletion strains, locus YOR001W, strain rrp6, stronger effect = lower value 0.997 | S. cerevisiae deletion strains, locus YOR061W, strain CKA2, stronger effect = lower value 0.971 | S. cerevisiae deletion strains, locus YOR069W, strain VPS5, stronger effect = lower value 0.986 | S. cerevisiae deletion strains, locus YOR070C, strain gyp1, stronger effect = lower value 0.984 | S. cerevisiae deletion strains, locus YOR080W, strain dia2, stronger effect = lower value 0.994 | S. cerevisiae deletion strains, locus YOR083W, strain WHI5, stronger effect = lower value 0.961 | S. cerevisiae deletion strains, locus YOR106W, strain vam3, stronger effect = lower value 1.01 | S. cerevisiae deletion strains, locus YOR136W, strain idh2, stronger effect = lower value 0.991 | S. cerevisiae deletion strains, locus YOR144C, strain elg1, stronger effect = lower value 0.987 | S. cerevisiae deletion strains, locus YOR184W, strain ser1, stronger effect = lower value 0.987 | S. cerevisiae deletion strains, locus YOR231W, strain MKK1, stronger effect = lower value 0.98 | S. cerevisiae deletion strains, locus YOR265W, strain rbl2, stronger effect = lower value 1 | S. cerevisiae deletion strains, locus YOR270C, strain vph1, stronger effect = lower value 1.04 | S. cerevisiae deletion strains, locus YOR290C, strain snf2, stronger effect = lower value 0.972 | S. cerevisiae deletion strains, locus YOR316C, strain cot1, stronger effect = lower value 0.986 | S. cerevisiae deletion strains, locus YPL051W, strain arl3, stronger effect = lower value 0.99 | S. cerevisiae deletion strains, locus YPL078C, strain atp4, stronger effect = lower value 1.02 | S. cerevisiae deletion strains, locus YPL106C, strain sse1, stronger effect = lower value 0.937 | S. cerevisiae deletion strains, locus YPL240C, strain hsp82, stronger effect = lower value 0.993 | S. cerevisiae deletion strains, locus YPL241C, strain CIN2, stronger effect = lower value 0.979 | S. cerevisiae deletion strains, locus YPL256C, strain CLN2, stronger effect = lower value 1.03 | S. cerevisiae deletion strains, locus YPR119W, strain clb2, stronger effect = lower value 0.983 | S. cerevisiae deletion strains, locus YPR141C, strain kar3, stronger effect = lower value 0.989 | S. cerevisiae deletion strains, locus YPR163C, strain tif3, stronger effect = lower value 0.989 | S. cerevisiae deletion strains, locus YPR167C, strain met16, stronger effect = lower value 0.988 | S. cerevisiae deletion strains, strain wtn01, stronger effect = lower value 1 | S. cerevisiae strains, strain wild type, stronger effect = lower value 0.987
